Some test systems named below: SK-MEL-2 melanoma; EKVX NSCLC; SN12C renal; UO-31 renal; ACHN renal; CAKI-1 renal; CCRF-CEM leukemia; MOLT-4 leukemia; SR leukemia; RPMI-8226 leukemia; OVCAR-8 ovarian; OVCAR-5 ovarian; OVCAR-4 ovarian; SK-OV-3 ovarian; IGROV1 ovarian; OVCAR-3 ovarian; HS 578T breast; NCI/ADR-RES ovarian; A498 renal; TK-10 renal.
Test in all cases: NCI-60 one-dose screen, 48 h (100 = growth as untreated, 0 = no growth, -100 = all killed)
Holding throughout (settings): 10 µM

The results in this text go back to PubChem BioAssay (NCI).

About 83,000 compounds went through this panel and 20% of them were active in at least one assay; those are over-represented in the sample as a whole.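 Values shown are percent growth following 48 h exposure of cells in 96-well plates to a single concentration of compound; below 10 was considered active.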 A number with no mark means an inactive call. Active and inactive are the calls of the source.

Turning to `CCCCC/C=C/C/C=C/CCCCCCCC1=NC(C)(C)CN1C(C)C`, the growth in the assay with SK-MEL-2 melanoma was 84.6%; in the assay on EKVX NSCLC, 51.9%; in the assay with SN12C renal it was 47.9%; in the assay with UO-31 renal it was 26.2%; in the assay with ACHN renal, 32.9%; with CAKI-1 renal, 26.9%. The growth in the assay on CCRF-CEM leukemia is 8.7% (active); in the assay on MOLT-4 leukemia it was 1.44% (active); in the assay with SR leukemia it was 2.99% (active); with RPMI-8226 leukemia it was -35.7% (active); in the assay with OVCAR-8 ovarian, 28.3%; in the assay on OVCAR-5 ovarian, 62.9%. Also, the growth with OVCAR-4 ovarian was 27.2%; in the assay on SK-OV-3 ovarian, 68.1%; in the assay with IGROV1 ovarian, 8.27% (active); in the assay on OVCAR-3 ovarian, 17.4%; in the assay on HS 578T breast it was 26.7%; in the assay with NCI/ADR-RES ovarian it was 37.1%.
In the case of `COc1ccc(-c2n[nH]nc2-c2cc(OC)c(OC)c(OC)c2)cc1`, the growth is 21.2% in the assay on SK-MEL-2 melanoma; 54.4% in the assay on EKVX NSCLC; 25% with SN12C renal; 44.3% in the assay with UO-31 renal; 41.2% in the assay on ACHN renal; 27.6% with CAKI-1 renal. The growth with A498 renal was -12.9% (active); in the assay with MOLT-4 leukemia it was 6.91% (active); in the assay with SR leukemia it was 7.33% (active); in the assay with RPMI-8226 leukemia it was 4.71% (active); in the assay with OVCAR-8 ovarian, 21.8%; in the assay on OVCAR-5 ovarian, 43.3%. In addition, the growth with OVCAR-4 ovarian was 35.4%; in the assay with SK-OV-3 ovarian, 48.6%; in the assay with IGROV1 ovarian it was 4.66% (active); with OVCAR-3 ovarian it was -33.3% (active); in the assay on HS 578T breast, 12.2%; in the assay with NCI/ADR-RES ovarian, -28.8% (active).
For the molecule `CC(C)=CCC/C(C)=C/CC/C(C)=C/CC/C=C(\C)CC/C=C(\C)CCC(=O)Nc1ccn(C2OC(CO)C(O)C2(F)F)c(=O)n1` (stereo not given), the growth in the assay on SK-MEL-2 melanoma was -4.27% (active); with EKVX NSCLC, 34.6%; in the assay with SN12C renal, 15.3%; with UO-31 renal, 3.33% (active); in the assay with ACHN renal, 6.71% (active); in the assay on CAKI-1 renal it was -20.9% (active). The growth with A498 renal is -44.9% (active); with MOLT-4 leukemia, -14.2% (active); with SR leukemia it was -16.1% (active); with RPMI-8226 leukemia, 32.1%; in the assay with OVCAR-8 ovarian, 19.2%; in the assay with OVCAR-5 ovarian it was 74.6%. The growth was 39.9% in the assay on OVCAR-4 ovarian; 31% with SK-OV-3 ovarian; 40% with IGROV1 ovarian; 40.2% in the assay on OVCAR-3 ovarian; 42.5% in the assay with HS 578T breast; 38.8% in the assay with NCI/ADR-RES ovarian.
As for `CCCCN1C(=O)CC(SC2CC(=O)N(CCCC)C2=O)C1=O` (stereo not given), the growth is 99.7% with SK-MEL-2 melanoma; 98.5% in the assay on EKVX NSCLC; 102% in the assay with SN12C renal; 103% in the assay with TK-10 renal; 99% in the assay with ACHN renal; 88.6% in the assay on CAKI-1 renal. The growth in the assay with A498 renal was 99.6%; in the assay on CCRF-CEM leukemia, 97.1%; in the assay on MOLT-4 leukemia, 103%; in the assay with RPMI-8226 leukemia, 100%; in the assay on OVCAR-8 ovarian it was 108%; with OVCAR-5 ovarian it was 108%. Moreover, the growth in the assay with OVCAR-4 ovarian was 109%; in the assay with SK-OV-3 ovarian it was 111%; in the assay with OVCAR-3 ovarian, 106%; in the assay on HS 578T breast, 103%; with NCI/ADR-RES ovarian it was 111%.
In the case of `Nc1nc(N)c(N)c(Nc2ccc(CCO)cc2)n1`, the growth in the assay on SK-MEL-2 melanoma was 118%; with EKVX NSCLC, 91.9%; in the assay on SN12C renal, 100%; in the assay on TK-10 renal, 102%; with ACHN renal it was 106%; with CAKI-1 renal, 100%. Further, the growth was 92.8% in the assay with A498 renal; 95.3% in the assay with RPMI-8226 leukemia; 105% in the assay on OVCAR-8 ovarian; 111% in the assay on OVCAR-5 ovarian; 112% with OVCAR-4 ovarian; 110% with SK-OV-3 ovarian. The values for the growth with OVCAR-3 ovarian, in the assay with HS 578T breast and with NCI/ADR-RES ovarian were 107%, 100% and 103%, respectively.
As for `CCOc1ccccc1/C=N\N=C(\N)N/N=C/c1ccccc1OCC`, the growth with SK-MEL-2 melanoma was 14.9%; in the assay on EKVX NSCLC, 64.8%; in the assay with SN12C renal, 45.2%; with TK-10 renal it was 67.8%; with ACHN renal, 44.8%; with CAKI-1 renal, 37.2%. Moreover, the growth in the assay on CCRF-CEM leukemia was 16.9%; in the assay with MOLT-4 leukemia, 26.5%; in the assay with RPMI-8226 leukemia it was 27.1%; in the assay with OVCAR-8 ovarian, 39.1%; with OVCAR-5 ovarian, 93.4%; in the assay with OVCAR-4 ovarian, 71.8%. For the same molecule, the results for the growth in the assay with SK-OV-3 ovarian, with OVCAR-3 ovarian and in the assay on NCI/ADR-RES ovarian were 10.3%, 7.41% (active) and 3.57% (active), respectively.
As to `Cn1cnc([N+](=O)[O-])c1/C=C1\Oc2ccc(Br)cc2C1=O`, the growth in the assay on SK-MEL-2 melanoma was 83.1%; in the assay with SN12C renal, 98.6%; in the assay on UO-31 renal, 67.6%; in the assay with TK-10 renal, 99.7%; with ACHN renal, 68.8%; with CAKI-1 renal it was 87.3%. For the same molecule, the growth with A498 renal is 100%; in the assay with CCRF-CEM leukemia, 2.63% (active); in the assay with MOLT-4 leukemia, 60.2%; in the assay on SR leukemia, 33.9%; in the assay with RPMI-8226 leukemia it was 4.16% (active); with OVCAR-8 ovarian it was 77.8%. Also, the growth with OVCAR-5 ovarian was 105%; in the assay on OVCAR-4 ovarian it was 103%; in the assay on SK-OV-3 ovarian, 89.9%; in the assay with IGROV1 ovarian, 87.1%; in the assay on OVCAR-3 ovarian it was 99.7%; with HS 578T breast, 103%. The growth in the assay on NCI/ADR-RES ovarian was 101%.
With `O=[N+]([O-])c1ccc(NCSc2ccc(Cl)cc2)cc1`, the growth with SK-MEL-2 melanoma is 98.5%; with EKVX NSCLC, 97.3%; with SN12C renal, 86%; in the assay with TK-10 renal, 105%; in the assay on ACHN renal, 92.8%; with CAKI-1 renal it was 96.2%. The growth with CCRF-CEM leukemia is 50.4%; in the assay on MOLT-4 leukemia it was 61.7%; in the assay with RPMI-8226 leukemia, 91.8%; with OVCAR-8 ovarian it was 97%; in the assay with OVCAR-5 ovarian, 106%; in the assay on OVCAR-4 ovarian, 117%. Besides, the growth was 109% in the assay on SK-OV-3 ovarian, 106% with OVCAR-3 ovarian and 102% in the assay on NCI/ADR-RES ovarian.
